PubChem BioAssay (EPA / NIEHS)
Results filed as inconclusive are left out. The source made the active and inactive calls. The calls were made as follows: active = hit-call score of the fitted dose curve at least 0.9, where 1 is the maximum; inconclusive = response in the unintended direction; inactive = score below 0.9.

Test: ACEA_AR_agonist_AUC_viability: ACEA Biosciences xCELLigence Real-Time Cell Analysis on Androgen Receptor Agonism for Viability (AID 2283775);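 as to AC50: viability read 80 hours after compound addition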
In short: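 Real-time impedance tracking of 22Rv1 growth, readings every 5 min for 5 h then hourly; area-under-curve viability endpoint at 80 hours, relative to DMSO. Compounds at eight concentrations, 1:4 steps, top 100 uM, n = 2.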

With CCCCCCCCCCCCC[N+](C)(C)Cc1ccccc1 as the compound, how does the AC50 read?
Its AC50 is 2.99 µM (active).

With CCN=c1cc2oc3cc(NCC)c(C)cc3c(-c3ccccc3C(=O)OCC)c-2cc1C as the compound, how does the AC50 read?
Its AC50 is 0.0138 µM (active).

For CCCCCCCCn1sc(Cl)c(Cl)c1=O, which AC50 is on record?
The AC50 was 21.3 µM (active).

For CCCCCCCCCCCCCC[P+](CCCC)(CCCC)CCCC, which AC50 is on record?
The AC50 was 0.0138 µM (active).

For CCCCC(CC)COC(=O)c1ccc(N(C)C)cc1 (configuration not stated), which outcome is on record?
The outcome was “inactive”.

With CCc1cc(Cc2cc(CC)c(N)c(CC)c2)cc(CC)c1N as the compound, how does the outcome read?
The outcome was “inactive”.

With CCN=C1C=CC(=C(c2ccc(N(CC)CC)cc2)c2ccc(N(CC)CC)cc2)c2ccccc21 as the compound, how does the outcome read?
Its outcome is “inactive”.

Which AC50 does the source give for CCCCCCCCCc1ccc(OCCO)cc1 here?
The AC50 was 9.26 µM (active).

Which outcome does the source give for CCCCOC(=O)C(C)O (configuration not stated) here?
The outcome was “inactive”.

For CCOC(=O)C1CC(=O)C(=C(O)C2CC2)C(=O)C1 (configuration not stated), which outcome is on record?
Its outcome is “inactive”.

With COCCOCCC[Si](C)(O[Si](C)(C)C)O[Si](C)(C)C as the compound, how does the outcome read?
The outcome was “inactive”.

With CC(C)(C)c1cc(Cc2cc(C(C)(C)C)c(O)c(C(C)(C)C)c2)cc(C(C)(C)C)c1O as the compound, how does the outcome read?
The outcome was “inactive”.

For N#Cc1ccccc1O, which outcome is on record?
The outcome was “inactive”.

Which outcome does the source give for O=C1C=CC(=O)N1c1ccccc1 here?
Its outcome is “inactive”.

Which outcome does the source give for CC(C)OC=O here?
Its outcome is “inactive”.

For CC(=O)CCC(C)C, which outcome is on record?
The outcome was “inactive”.

For Cc1ccc([N+](=O)[O-])c(C)c1, which outcome is on record?
Its outcome is “inactive”.

Which outcome does the source give for Cc1ccc(O)c(-n2nc3ccccc3n2)c1 here?
The outcome was “inactive”.

With CC(C)Nc1ccc(NC(C)C)c2c1C(=O)c1ccccc1C2=O as the compound, how does the outcome read?
The outcome was “inactive”.

Which outcome does the source give for CCC(Cc1c(I)cc(I)c(N)c1I)C(=O)O (configuration not stated) here?
Its outcome is “inactive”.

With CCOC(OCC)OCC as the compound, how does the outcome read?
The outcome was “inactive”.

Test: ACEA_AR_antagonist_AUC_viability: ACEA Biosciences xCELLigence Real-Time Cell Analysis on Androgen Receptor Antagonism for Viability (AID 2283776);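 also: hits lower the growth signal relative to DMSO meaning cytotoxicity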
In short: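 22Rv1 human prostate cancer cells were seeded on electrode plates, monitored overnight, then exposed to eight 1:4 dilutions from 100 uM final. Impedance-based growth kinetics at 80 h gave an AUC viability endpoint normalized to DMSO.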

With CCCCCCCCCCCCC[N+](C)(C)Cc1ccccc1 as the compound, how does the AC50 read?
The AC50 was 3.31 µM (active).

Which AC50 does the source give for CCN=c1cc2oc3cc(NCC)c(C)cc3c(-c3ccccc3C(=O)OCC)c-2cc1C here?
Its AC50 is 0.0138 µM (active).

With CCCCCCCCn1sc(Cl)c(Cl)c1=O as the compound, how does the outcome read?
The outcome was “inactive”.

For CCCCCCCCCCCCCC[P+](CCCC)(CCCC)CCCC, which AC50 is on record?
Its AC50 is 0.0138 µM (active).

For CCCCC(CC)COC(=O)c1ccc(N(C)C)cc1 (configuration not stated), which outcome is on record?
The outcome was “inactive”.

With CCN=C1C=CC(=C(c2ccc(N(CC)CC)cc2)c2ccc(N(CC)CC)cc2)c2ccccc21 as the compound, how does the AC50 read?
Its AC50 is 0.134 µM (active).

For CCCCCCCCCc1ccc(OCCO)cc1, which AC50 is on record?
The AC50 was 14.2 µM (active).

For CCCCOC(=O)C(C)O (configuration not stated), which outcome is on record?
The outcome was “inactive”.

For CCOC(=O)C1CC(=O)C(=C(O)C2CC2)C(=O)C1 (configuration not stated), which outcome is on record?
The outcome was “inactive”.

For COCCOCCC[Si](C)(O[Si](C)(C)C)O[Si](C)(C)C, which outcome is on record?
Its outcome is “inactive”.

With CC(C)(C)c1cc(CCC(=O)OCC(COC(=O)CCc2cc(C(C)(C)C)c(O)c(C(C)(C)C)c2)(COC(=O)CCc2cc(C(C)(C)C)c(O)c(C(C)(C)C)c2)COC(=O)CCc2cc(C(C)(C)C)c(O)c(C(C)(C)C)c2)cc(C(C)(C)C)c1O as the compound, how does the outcome read?
Its outcome is “inactive”.

For CC(C)(C)c1cc(Cc2cc(C(C)(C)C)c(O)c(C(C)(C)C)c2)cc(C(C)(C)C)c1O, which outcome is on record?
The outcome was “inactive”.

With N#Cc1ccccc1O as the compound, how does the outcome read?
Its outcome is “inactive”.

With CCCCCCCC/C=C\CCCCCCCC(=O)OCC(O)CO (configuration not stated) as the compound, how does the outcome read?
Its outcome is “inactive”.

With O=C1C=CC(=O)N1c1ccccc1 as the compound, how does the outcome read?
The outcome was “inactive”.

With Cc1ccc(O)c(-n2nc3ccccc3n2)c1 as the compound, how does the outcome read?
Its outcome is “inactive”.

Which outcome does the source give for CC(C)Nc1ccc(NC(C)C)c2c1C(=O)c1ccccc1C2=O here?
The outcome was “inactive”.

For C[C@]12CC[C@H]3C(=CCc4cc(O)ccc43)[C@@H]1CCC2=O, which outcome is on record?
Its outcome is “inactive”.

For CCC(Cc1c(I)cc(I)c(N)c1I)C(=O)O (configuration not stated), which outcome is on record?
Its outcome is “inactive”.

Which outcome does the source give for CCOC(OCC)OCC here?
Its outcome is “inactive”.

Test: ACEA_ER_AUC_viability: ACEA Biosciences xCELLigence Real-Time Cell Analysis on Estrogen Receptor Agonism for Viability (AID 2283782);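 also: continuous compound exposure with impedance area under curve over 80 h; hit means loss of impedance signal meaning reduced cell growth or viability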
In short: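 T-47D human breast cells in phenol red-free RPMI1640 with 10% charcoal-stripped FBS were dosed with an 8-point 1:4 dilution series from 100 uM top final concentration, in duplicate. Impedance-based growth was followed for 80 h; AUC analysed versus DMSO.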

Which AC50 does the source give for CCCCCCCCCCCCC[N+](C)(C)Cc1ccccc1 here?
The AC50 was 7.37 µM (active).

With CCN(CCO)S(=O)(=O)C(F)(F)C(F)(F)C(F)(F)C(F)(F)C(F)(F)C(F)(F)C(F)(F)C(F)(F)F as the compound, how does the AC50 read?
The AC50 was 20.2 µM (active).

With CCN=c1cc2oc3cc(NCC)c(C)cc3c(-c3ccccc3C(=O)OCC)c-2cc1C as the compound, how does the AC50 read?
The AC50 was 5.61 µM (active).

Which outcome does the source give for O=C(O)C(F)(F)C(F)(F)C(F)(F)OC(F)(C(F)(F)F)C(F)(F)F here?
The outcome was “inactive”.

With CCCCCCCCn1sc(Cl)c(Cl)c1=O as the compound, how does the AC50 read?
The AC50 was 1.99 µM (active).

For O=S(=O)(O)CCC(F)(F)C(F)(F)C(F)(F)C(F)(F)C(F)(F)C(F)(F)C(F)(F)C(F)(F)F, which outcome is on record?
The outcome was “inactive”.

Which AC50 does the source give for CCCCCCCCCCCCCC[P+](CCCC)(CCCC)CCCC here?
Its AC50 is 1.73 µM (active).

Which outcome does the source give for Cc1ccc2c(c1)OCC(=O)CO2 here?
The outcome was “inactive”.

With CCCCC(CC)COC(=O)c1ccc(N(C)C)cc1 (configuration not stated) as the compound, how does the AC50 read?
Its AC50 is 87.8 µM (active).

Which AC50 does the source give for CCc1cc(Cc2cc(CC)c(N)c(CC)c2)cc(CC)c1N here?
The AC50 was 68.3 µM (active).

With CCN=C1C=CC(=C(c2ccc(N(CC)CC)cc2)c2ccc(N(CC)CC)cc2)c2ccccc21 as the compound, how does the AC50 read?
Its AC50 is 5.37 µM (active).

Which outcome does the source give for Cc1cc(=O)[nH]c(C(C)C)n1 here?
The outcome was “inactive”.

Which AC50 does the source give for CCCCCCCCCc1ccc(OCCO)cc1 here?
Its AC50 is 35.2 µM (active).

With CCCCOC(=O)C(C)O (configuration not stated) as the compound, how does the outcome read?
Its outcome is “inactive”.

For COCCOCCC[Si](C)(O[Si](C)(C)C)O[Si](C)(C)C, which AC50 is on record?
Its AC50 is 79.6 µM (active).

Which outcome does the source give for Cc1cccc(C)n1 here?
Its outcome is “inactive”.

For CCCCCCCC/C=C\CCCCCCCC(=O)OCC(O)CO (configuration not stated), which AC50 is on record?
Its AC50 is 50 µM (active).

For CCC(C)CO (configuration not stated), which AC50 is on record?
The AC50 was 74.7 µM (active).

For O=C1C=CC(=O)N1c1ccccc1, which outcome is on record?
The outcome was “inactive”.

For CO[Si](CCCOCC1CO1)(OC)OC (configuration not stated), which AC50 is on record?
The AC50 was 76.8 µM (active).

For Brc1ccccn1, which outcome is on record?
The outcome was “inactive”.

For O=S(=O)(Cl)C(F)(F)C(F)(F)C(F)(F)C(F)(F)C(F)(F)C(F)(F)C(F)(F)C(F)(F)F, which outcome is on record?
Its outcome is “inactive”.

For CCCCCCCCCCCCCCCCC, which outcome is on record?
Its outcome is “inactive”.

For CCCCOC(=O)[C@H](C)O, which outcome is on record?
Its outcome is “inactive”.

For CCOC(OCC)OCC, which outcome is on record?
Its outcome is “inactive”.

For O=S(=O)(O)CCC(F)(F)C(F)(F)C(F)(F)C(F)(F)F, which outcome is on record?
Its outcome is “inactive”.
